Assay outcomes from PubChem BioAssay.
Shown are actives, neighbours in structure and some others; about 3.9% of the full set was active somewhere.
TGFb SMAD3 inh: blocks TGF-b signaling | HepG2 CAGA-GFP TGF-b/SMAD3 reporter, GFP fluorescence, 18 h; TGF-beta stimulated, 500 pg/mL final | Potency, µM (highest dose often 46.1 µM), most hits filed as inhibitors | 1.2% of 410,000 active | AID 588855; note: nearly all actives have a fitted effect of over 65% in size
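GFP signal (ex488/em500-530) from TGF-beta-stimulated HEPG2 CAGA-GFP cells, 500 pg/mL final, 18 h at 37 degrees C in DMEM plus 1% FBS, normalized to unstimulated and DMSO-stimulated controls.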
HT1080NT lethal: kills 2HG-producing HT-1080-NT fibrosarcoma cells | HT-1080-NT fibrosarcoma viability, CellTiter-Glo ATP luminescence, 48 h | Potency, µM (doses to about 46.1 µM), hits mostly cytotoxic | 1.6% of 360,000 active;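 note: NT is the 2HG producing partner of a matched IDH1 knockdown line; nearly all actives have a fitted effect of over 55% in size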
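Compounds were tested in concentration-response format on HT-1080-NT cells for 48 hours at 37 degrees C. Cell viability came from CellTiter-Glo luminescence; curves were classified by r2, response magnitude and activity.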
ATXN2 expr inh: ATXN2 expression inhibition | HEK-293 ATXN2-luciferase reporter, luminescence, 24 h | Potency, µM (doses to about 57 µM), most hits filed as inhibitors | 0.72% of 360,000 active | AID 1745845; note: nearly all actives have a fitted effect of over 55% in size
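qHTS (up to 57 uM final) was run with 24 h compound exposure of reporter cells at 37 °C. Each well was multiplexed: SteadyGlo luminescence measured ATXN2-luciferase expression after a fluorogenic Gly-Phe-AFC viability readout (25 uM final).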
HepG2 tox: HepG2 cytotoxicity, counter-screen for TGF-b inhibitors; 0.76% of 410,000 active; HepG2 CAGA-GFP viability, ATP luminescence, 18 h; Potency, µM (top dose mostly 46.1 µM), usual class: cytotoxic
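CellTiter-Glo luminescence gave cytotoxicity after 18 hours at 37 degrees C. The cells were HepG2 CAGA-GFP in 1% FBS DMEM, stimulated with 500 pg/mL TGF-beta after compound addition. %Activity was normalised to no-cell wells (complete cell-killing) and DMSO (no toxicity), and curves were fitted and classified.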
HT1080 IDH1KD tx: HT-1080 IDH1 knockdown cell toxicity (counter line); Potency, µM (top dose mostly 46.1 µM), most hits filed as cytotoxic; 2% of 360,000 active; HT-1080 IDH1 knockdown viability, ATP luminescence, 48 h
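Viability of IDH1-knockdown HT-1080 fibrosarcoma cells was assessed by CellTiter-Glo after 48 h at 37 °C with titrated compound; concentration-effect curves were classified by fit quality and response size.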
S2 tox: viability counter-screen for ATXN expression inhibitors; S2 cells (HEK-293 line with an ATXN2-luciferase reporter) viability, CellTiter-Fluor protease fluorescence, 24 h; 0.49% of 400,000 active; Potency, µM (titrated, usually from 56.7 µM), most hits filed as cytotoxic; note: nearly all actives have a fitted effect of over 40% in size
Each line names hits and unclear results; the compound was inactive in the other large screens; ! = not confirmed by another sample. Calls come from the whole dose curve; as a rule, active = well fitted curve in the direction sought with a large enough effect; inconclusive = small, poorly fitted or top-dose-only effect, or another doubt; inactive = no such curve, though single readings can be large; an effect the other way counts as inactive or inconclusive.

CCC(=O)Nc1sc2c(c1C(N)=O)CCN(C(C)=O)C2	none
CC1CCN(S(=O)(=O)c2ccc3c(c2)CCN3C(=O)Nc2ccc(Br)cc2)CC1	none (no result: TGFb SMAD3 inh, HT1080NT lethal, ATXN2 expr inh, HT1080 IDH1KD tx, S2 tox)
O=S(=O)(c1cccc2cnccc12)N1CCCNCC1	HT1080NT lethal inconclusive, ATXN2 expr inh 25µM!
COc1cc(=O)n2c(c1C(=O)NCc1ccco1)CCN(Cc1c(F)cccc1F)CC2	none (no result: TGFb SMAD3 inh, HT1080NT lethal, ATXN2 expr inh, HepG2 tox, HT1080 IDH1KD tx)
CN(C)Cc1nc2ccccc2c(=O)n1Cc1nc(-c2cccc([N+](=O)[O-])c2)cs1	ATXN2 expr inh inconclusive, HT1080 IDH1KD tx inconclusive
Cc1cc(C)cc(C(=O)NCCn2cc(C(=O)N3CCSCC3)nn2)c1	none (no result: TGFb SMAD3 inh, HT1080NT lethal, ATXN2 expr inh, HepG2 tox, HT1080 IDH1KD tx)
CCOc1cccc2sc(N(CCCN(C)C)C(=O)c3ccc(C(=O)c4ccccc4)cc3)nc12	TGFb SMAD3 inh inconclusive, HT1080NT lethal 25.9µM, ATXN2 expr inh inconclusive, HT1080 IDH1KD tx inconclusive, S2 tox inconclusive
CCn1cc(C(=O)NCc2ccco2)c(=O)c2cc(S(=O)(=O)N3CCCCCC3)ccc21	HT1080NT lethal 14.6µM, HT1080 IDH1KD tx inconclusive
Cc1ccc(C=NNC(=O)c2cc(-c3cccnc3)nc3ccccc23)o1	HT1080NT lethal inconclusive, HT1080 IDH1KD tx inconclusive
Nc1ccc(-c2nc3ccc(N)cc3s2)cc1	ATXN2 expr inh 20µM
CCOc1cccc2sc(N(CCCN(C)C)C(=O)c3ccc(S(=O)(=O)N(CC)Cc4ccccc4)cc3)nc12	TGFb SMAD3 inh inconclusive, HT1080NT lethal inconclusive, ATXN2 expr inh inconclusive, HT1080 IDH1KD tx 23.1µM, S2 tox inconclusive
O=C(C1CCC1)N1CCc2cc(S(=O)(=O)N3CCN(c4ccccc4)CC3)ccc21	none (no result: HT1080NT lethal, HT1080 IDH1KD tx)
CC(C)(C)S(=O)N1Cc2cc(C(=O)NCc3ccc(Oc4ccccc4)cc3)nc(-c3cccc(-c4cc5ccccc5o4)c3)c2[C@@H]1CCO (some centres not stated)	TGFb SMAD3 inh inconclusive, HT1080NT lethal 23.1µM, ATXN2 expr inh inconclusive, HT1080 IDH1KD tx inconclusive (no result: S2 tox)
COc1ccc(CN2CCC(C(=O)NC(c3ccc4c(c3)OCO4)c3ccccn3)CC2)cc1 (configuration not stated)	S2 tox inconclusive
COc1ccc(Sc2nc(-c3ccccn3)ncc2OC)cc1	HT1080NT lethal inconclusive, ATXN2 expr inh 22.4µM, HT1080 IDH1KD tx inconclusive, S2 tox inconclusive
Cc1ccc(/C=N/NC(=O)c2cc(C3CC3)nc3ccccc23)o1	TGFb SMAD3 inh inconclusive, HT1080NT lethal inconclusive, ATXN2 expr inh inconclusive, HT1080 IDH1KD tx 5.8µM, S2 tox inconclusive
O=C(c1cnn(-c2nccc(-c3ccco3)n2)c1C1CC1)N1CCCCC1c1cccnc1 (configuration not stated)	none (no result: TGFb SMAD3 inh, HT1080NT lethal, ATXN2 expr inh, HepG2 tox, HT1080 IDH1KD tx)
CN1C(=O)C(O)(CC(=O)c2ccccc2O)c2cc(Br)ccc21 (configuration not stated)	TGFb SMAD3 inh inconclusive, HT1080NT lethal 16µM, S2 tox inconclusive
COc1ccccc1OCC(=O)NNC(=O)C1CCN(c2ncnc3sc(C)c(C)c23)CC1	TGFb SMAD3 inh inconclusive, S2 tox inconclusive (no result: ATXN2 expr inh)
Cc1nc(C)n(CC(=O)NCC2Cc3cc(-c4cccc(OC(F)(F)F)c4)ccc3O2)n1 (configuration not stated)	none (no result: TGFb SMAD3 inh, HT1080NT lethal, ATXN2 expr inh, HepG2 tox, HT1080 IDH1KD tx)
COc1cccc(C2(CC(=O)N3CCCOc4c(cccc4OC)C3)CC(=O)N(C)C2=O)c1 (configuration not stated)	none (no result: TGFb SMAD3 inh, HT1080NT lethal, ATXN2 expr inh, HepG2 tox, HT1080 IDH1KD tx)
O=C(NCCc1ccccc1)C(c1cccs1)N(C(=O)c1csnn1)C1CC1 (configuration not stated)	none
O=C(Cn1ncc(Cl)c(Cl)c1=O)NC1CCCCC1	HT1080NT lethal 13µM, ATXN2 expr inh inconclusive, HT1080 IDH1KD tx 15µM (no result: S2 tox)
OC(Cc1ccccc1)c1ncc(-c2ccc3ccccc3c2)[nH]1 (configuration not stated)	HT1080NT lethal inconclusive, HT1080 IDH1KD tx 18µM, S2 tox inconclusive
COC1=C(C)C(=O)C2=C(C1=O)C1C3CC4=C(C(=O)C(OC)=C(C)C4=O)C(CNC(=O)C(C)=O)N3C(C#N)C(C2)N1C (configuration not stated)	TGFb SMAD3 inh 0.14µM, HT1080NT lethal 18µM, ATXN2 expr inh inconclusive, HepG2 tox 7.1µM, HT1080 IDH1KD tx 0.082µM, S2 tox 0.15µM
COc1cccc(/C=N/Nc2cc(N3CCOCC3)ncn2)c1O	TGFb SMAD3 inh inconclusive, HT1080NT lethal inconclusive, ATXN2 expr inh inconclusive, HT1080 IDH1KD tx 5.8µM
C=C(C)C1CC=C(CN2CCC(O)CC2)CC1 (configuration not stated)	none
CCc1ccccc1NC(=O)c1sc(-n2nc(C)c(Cc3ccccc3)c2C)nc1C	none (no result: HT1080NT lethal, ATXN2 expr inh, HT1080 IDH1KD tx, S2 tox)
